Molecules are shown by their SMILES. “And” between values parts separate entries of the source, which are not always exact repeats. Identical values can stand only once. Some structures have more than one record in an assay (separate samples or runs), and their calls can disagree. The source made the active and inactive calls. Unless noted, how the calls were made is not given here.

This is an account of results in PubChem BioAssay.

Experiment [1] in a line: A549 cell viability effects, profiling panel, calcein-AM fluorescence, 48 h, basal (AID 1162). Further: test concentration not given here. As to conditions: higher = more signal.
Experiment [2] is described as follows: adipocyte viability effects, profiling panel, cell-based, 3T3-L1 adipocytes, calcein-AM fluorescence, 48 h, basal (AID 1163). Further: test concentration not given here. As to conditions: 3T3-L1 adipocytes viability, higher = more signal.
Experiment [3] is described as follows: HepG2 cell viability effects, profiling panel, calcein-AM fluorescence, 48 h, basal (AID 1164). Further: test concentration not given here. As to conditions: higher = more signal.
Experiment [4] can be described thus: MM1S cell viability effects, profiling panel, calcein-AM fluorescence, 48 h, basal (AID 1165).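 Further: viability of MM1S multiple myeloma cells under basal unstimulated conditions; test concentration not given here.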 To be noted: higher = more signal.
Experiment [5] can be described thus: basal RPMI8226 viability, no added stimulus, profiling panel, cell-based, calcein-AM fluorescence, 48 h, PK04 Diversity Set (AID 1166).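 Further: cells grown under basal conditions without added stimulus; test concentration not given here.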 To be noted: RPMI8226 myeloma viability, higher = more signal.
The nature of experiment [6]: basal HepG2 mitochondrial membrane potential changes, profiling panel, cell-based, JC-1 fluorescence, 24 h, 100 nL compound (AID 1167). Further: test concentration not given here. To be noted: higher = more signal.
Experiment [7] is described as follows: basal 3T3-L1 adipocyte mitochondrial potential changes, profiling panel, cell-based, JC-1 fluorescence, 3T3-L1 adipocytes, 24 h, 100 nL compound (AID 1168). Further: test concentration not given here. To be noted: JC-1 mitochondrial fluorescence, higher = more signal, called active from +8 up or from −8 down.
The nature of experiment [8]: basal RPMI8226 mitochondrial membrane potential changes, profiling panel, cell-based, JC-1 fluorescence, 24 h, 100 nL compound (AID 1169). Further: test concentration not given here. As to conditions: RPMI8226 myeloma, JC-1 mitochondrial potential fluorescence, higher = more signal.
A short description of experiment [9]: basal MM1S mitochondrial membrane potential changes, profiling panel, cell-based, JC-1 fluorescence, 24 h, 100 nL compound (AID 1170). Further: test concentration not given here. To be noted: higher = more signal.
A short description of experiment [10]: A549 lung cancer cell viability effects, profiling panel, resazurin fluorescence, 24 h, PK04 Diversity Set (AID 1171). Further: test concentration not given here. As to conditions: higher = more signal, called active from +8 up or from −8 down. Background: Alamar Blue is a resazurin reagent that responds to reducing activity.
Experiment [11] is described as follows: HepG2 liver cancer cell viability effects, profiling panel, resazurin fluorescence, 24 h, PK04 Diversity Set (AID 1172). Further: test concentration not given here. To be noted: higher = more signal.
A short description of experiment [12]: basal S. cerevisiae growth modulation, no modifier, primary screen, OD600, strain BY4716, 24 h, basal condition (AID 1173). To be noted: OD600, 24 h, higher = more signal, called active from +8 up or from −8 down.
Experiment [13] in a line: MM1S myeloma cell viability, profiling panel, resazurin fluorescence, basal, 24 h, PK04 Diversity Set (AID 1174). Further: test concentration not given here. As to conditions: higher = more signal, called active from +8 up or from −8 down.
Experiment [14] addresses Dihydroorotate dehydrogenase (quinone), mitochondrial (Plasmodium falciparum (isolate 3D7)) (UniProt Q08210). The experiment is described as follows: PfDHODH enzyme inhibitors, primary screen, biochemical, C-terminal His tag, absorbance 600 nm (AID 1175).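 Further: recombinant parasite enzyme with a five histidine tag at its C terminus; test concentration not given here.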 As to conditions: DCIP absorbance 600 nm, higher = more signal, called active from +8 up or from −8 down.
Experiment [15] is described as follows: P. aeruginosa biofilm formation inhibitors, primary screen, strain PAO1, LB-PBS medium, absorbance 600 nm (AID 1176). Further: test concentration not given here. To be noted: P. aeruginosa PAO1 growth/biofilm, A600, 12 h; higher = more signal.
Experiment [16] is described as follows: S. cerevisiae RM11-1a growth modifiers, primary screen, strain RM11-1a, OD600, basal, 24 h (AID 1177).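 Further: cultures grown under basal conditions with no added stressor; test concentration not given here.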 To be noted: OD600, 24 h, higher = more signal, called active from +8 up or from −8 down.
Experiment [17] in a line: E. coli acrAB mutant growth effects, primary screen, E. coli filamentation inducers, strain DRC39, OD650, 24 h (AID 1178).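 Further: growth measured as culture turbidity by optical density at 650 nm; test concentration not given here.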 As to conditions: higher = more signal, called active from +8 up or from −8 down.
Experiment [18] is described as follows: E. coli acrAB mutant growth effects, primary screen, E. coli filamentation inducers, strain DRC39, OD650, 48 h (AID 1179).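 Further: screen aims at cell division blockers that make cells filament.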 As to conditions: E. coli DRC39 delta-acrAB growth, higher = more signal, called active from +8 up or from −8 down.
Experiment [19] can be described thus: RPMI8226 myeloma cell viability, profiling panel, resazurin fluorescence, basal, 24 h, PK04 Diversity Set (AID 1180).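 Further: RPMI8826 multiple myeloma cell line at 5000 cells per well; test concentration not given here.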 To be noted: higher = more signal.
Experiment [20] has as its target E3 ubiquitin-protein ligase XIAP (Homo sapiens) (UniProt P98170). Briefly: XIAP binders, primary screen, biophysical, small-molecule microarray, fluorescence 635 nm (AID 1181).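 Further: score merges 667 nm emission and signal to noise over triplicate slides.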 To be noted: small-molecule microarray binding, higher = more signal.

E3 ubiquitin-protein ligase XIAP (Homo sapiens), sequence (P98170 whole entry, looked up): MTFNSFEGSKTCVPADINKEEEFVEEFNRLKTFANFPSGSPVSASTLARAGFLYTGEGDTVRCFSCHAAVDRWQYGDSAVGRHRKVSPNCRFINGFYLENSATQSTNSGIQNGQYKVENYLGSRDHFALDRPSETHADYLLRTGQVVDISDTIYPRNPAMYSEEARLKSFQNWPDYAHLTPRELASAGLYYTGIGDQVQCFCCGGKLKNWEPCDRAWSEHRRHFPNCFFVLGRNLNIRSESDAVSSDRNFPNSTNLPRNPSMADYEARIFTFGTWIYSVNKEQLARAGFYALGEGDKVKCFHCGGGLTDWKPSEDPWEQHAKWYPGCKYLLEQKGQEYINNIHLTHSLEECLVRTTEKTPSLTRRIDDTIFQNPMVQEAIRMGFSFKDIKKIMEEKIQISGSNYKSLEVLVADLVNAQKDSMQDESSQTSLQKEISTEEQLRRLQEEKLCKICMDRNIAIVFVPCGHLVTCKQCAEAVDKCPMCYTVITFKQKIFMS
Dihydroorotate dehydrogenase (quinone), mitochondrial (Plasmodium falciparum (isolate 3D7)), sequence (Q08210 whole entry, looked up): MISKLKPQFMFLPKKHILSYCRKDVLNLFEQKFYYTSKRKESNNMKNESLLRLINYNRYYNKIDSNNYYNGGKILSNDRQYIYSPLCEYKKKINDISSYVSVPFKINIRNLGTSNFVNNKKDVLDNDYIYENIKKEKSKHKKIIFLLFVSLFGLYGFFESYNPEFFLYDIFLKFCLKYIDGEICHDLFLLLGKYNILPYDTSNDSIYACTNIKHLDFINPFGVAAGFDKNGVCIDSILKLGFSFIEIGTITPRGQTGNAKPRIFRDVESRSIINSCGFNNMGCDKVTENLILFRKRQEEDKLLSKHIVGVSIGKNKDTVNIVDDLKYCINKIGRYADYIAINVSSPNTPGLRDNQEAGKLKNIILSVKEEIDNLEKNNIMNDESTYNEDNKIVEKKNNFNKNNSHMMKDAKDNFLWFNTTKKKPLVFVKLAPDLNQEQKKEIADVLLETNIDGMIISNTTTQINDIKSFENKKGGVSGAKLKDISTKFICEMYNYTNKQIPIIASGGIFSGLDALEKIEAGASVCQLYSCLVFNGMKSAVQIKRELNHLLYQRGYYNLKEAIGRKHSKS

In the case of `C=CCN(CCCCC)C(=O)C1N(c2ccc(CCO)cc2)C(=O)C2C(C(=O)O)C3C=CC21O3` (centres undefined), the z-score in experiment [1] was -0.0277 and -0.611; in [2], -0.0076 and 0.226; in experiment [3], -0.97 and 0.288; in [4], 0.867 and 0.199; in experiment [5], -0.322 and -1.02; in [6], -0.587 and -1.1. The z-score in experiment [7] was -0.545 (inactive) and -0.407 (inactive); in experiment [8] it was 0.647 and 0.562; in experiment [9], 0.743 and 0.912; in [10], -0.792 (inactive) and -0.842 (inactive); in [11], -0.572 and -0.506; in experiment [12] it was -0.058 (inactive) and 0.644 (inactive). The z-score in [13] is -0.933 (inactive) and -1.12 (inactive); in experiment [15], 0.317 (inactive) and 0.606 (inactive); in [16] it was -0.611 (inactive) and -0.297 (inactive); in experiment [17] it was -0.623 (inactive) and -0.0654 (inactive); in experiment [18] it was -0.689 (inactive) and -0.552 (inactive); in experiment [19] it was -0.871 and -1.15. For the same molecule, the composite z-score in experiment [14] is -0.0016 (inactive) and 0.598 (inactive); in [20], -0.193 and -0.0559.
Take `CC(C)[Si]1(C(C)C)OCc2cc(CCCc3cc4c(c(CCc5ccccc5)n3)[Si](C(C)C)(C(C)C)OC4)nc(CCc3ccccc3)c21`: the z-score was 0.148 and -0.222 in experiment [1]; 0.673 and -0.626 in experiment [2]; -0.661 and -0.566 in experiment [3]; -1.66 and 0.326 in experiment [4]; -1.09 and -0.322 in experiment [5]; -0.508 and -1.19 in [6]. For the same molecule, the z-score in experiment [7] is 1.72 (inactive) and -1 (inactive); in [8], -0.152 and 1.02; in experiment [9], -0.38 and -0.852; in [10] it was 0.576 (inactive) and -0.19 (inactive); in experiment [11], 0.926 and -0.531; in experiment [12], -15.4 (active) and 0.852 (inactive). The z-score was -0.78 (inactive) and -0.186 (inactive) in experiment [13]; 0.35 (inactive) in experiment [15]; -0.656 (inactive) and 0.13 (inactive) in [16]; 1.87 (inactive) and -0.184 (inactive) in [17]; 1.19 (inactive) and -0.0698 (inactive) in experiment [18]; 0.583 and -1.16 in [19]. Further, the composite z-score was -0.351 (inactive) and 0.681 (inactive) in experiment [14]; -0.0095 and -0.111 in experiment [20].
`C[C@@H]1CC[C@H]2C(=O)N3[C@@H](CC[C@@H](C)[C@@H]3c3ccc(-c4ccco4)cc3)C(=O)N2[C@H]1c1ccc(-c2ccco2)cc1`: the z-score in experiment [1] was -0.521 and 0.709; in experiment [2] it was 0.489 and 0.992; in [3], -0.676 and -0.195; in experiment [4], -0.372 and -2.15; in experiment [5], -0.537 and -1.3; in experiment [6] it was -1.41 and -2.19. Further, the z-score in experiment [7] is -0.996 (inactive) and -0.779 (inactive); in experiment [8], 0.299 and -0.414; in experiment [9], 0.863 and 0.498; in experiment [10], -0.244 (inactive) and 1.43 (inactive); in experiment [11], -0.458 and 0.764; in [12], 0.666 (inactive) and -1.56 (inactive). In addition, the z-score in experiment [13] is -0.316 (inactive) and 1.14 (inactive); in experiment [15] it was 0.143 (inactive); in experiment [16] it was 0.43 (inactive) and -0.546 (inactive); in experiment [17] it was 0.0111 (inactive) and 0.845 (inactive); in experiment [18], -0.0533 (inactive) and 0.0395 (inactive); in experiment [19] it was 0.136 and 1.2. In addition, the composite z-score in experiment [14] was -1.48 (inactive) and -7.32 (inactive); in experiment [20], -0.0559 and 0.217.
On to `CO[C@@H]1COC(=O)[C@H](Cc2ccccc2)NC(=O)CC=C[C@@H](C)[C@H](OC)COC(=O)[C@@H](C)NC(=O)CC=C[C@H]1C`, for which the z-score in [1] was -0.0911 and -0.304; in [2], 0.686 and -0.191; in experiment [3] it was 0.0488 and 1.09; in [4], 0.144 and 0.329; in experiment [5], 0.173 and 1.12; in experiment [6] it was 0.999 and -0.15. The z-score is 0.67 (inactive) and 1.56 (inactive) in experiment [7]; 0.645 and -0.266 in [8]; 0.452 and 0.623 in experiment [9]; 0.632 (inactive) and 0.35 (inactive) in experiment [10]; 0.959 and 0.62 in experiment [11]; -1.78 (inactive) and -1.48 (inactive) in experiment [12]. Further, the z-score in experiment [13] was 1.27 (inactive) and 0.921 (inactive); in experiment [16] it was -1.34 (inactive) and -1.08 (inactive); in experiment [17], 0.357 (inactive) and 0.951 (inactive); in experiment [18], 0.067 (inactive) and 0.74 (inactive); in experiment [19], 1 and -0.289. Also, the composite z-score in [14] is -0.595 (inactive) and -0.614 (inactive); in experiment [20] it was -0.203 and -0.192.
Consider `CO[C@@H]1COC(=O)CC=C[C@H](C)[C@@H](NS(=O)(=O)c2ccc(C)cc2)COC(=O)CC=C[C@@H]1C`, for which the z-score in experiment [1] is 0.725 and -1.15; in experiment [2], -0.779 and -0.0305; in experiment [3], 0.515 and -1.42; in experiment [4] it was 0.317 and 0.286; in experiment [5], -0.0273 and 0.0878; in experiment [6], 0.651 and -0.353. The z-score in [7] is -0.162 (inactive) and -1.02 (inactive); in experiment [8], -0.235 and 0.237; in experiment [9], 0.654 and -0.385; in experiment [10] it was -0.512 (inactive) and 1.4 (inactive); in experiment [11] it was 0.157 and 1.73; in experiment [12], -0.627 (inactive) and -0.634 (inactive). The z-score in experiment [13] is 0.445 (inactive) and 0.542 (inactive); in experiment [15], -0.531 (inactive) and -0.479 (inactive); in experiment [16], 0.344 (inactive) and 0.104 (inactive); in [17], 0.643 (inactive) and 0.426 (inactive); in experiment [18], 0.292 (inactive) and 0.187 (inactive); in [19], -0.325 and 0.774. For the same molecule, the composite z-score in experiment [14] is -0.198 (inactive) and -0.555 (inactive); in experiment [20], -0.209 and -0.304.
Turning to `CCN1C(=O)[C@H]2[C@H]3[C@H](O)[C@H](O)CC(=NOC)[C@@H]3CC[C@H]2C1=O`, the z-score in experiment [1] is 0.357; in [2] it was -0.344; in [3] it was -0.0225; in experiment [4] it was -0.106; in experiment [5] it was 0.887; in experiment [6], 0.459. Also, the z-score was 1.7 (inactive) in experiment [7]; 0.0805 in experiment [8]; -0.218 in experiment [9]; -0.562 (inactive) in experiment [10]; 0.146 in experiment [11]; -1.88 (inactive) in experiment [12]. In addition, the z-score was 0.0831 (inactive) in experiment [13]; 0.924 (inactive) in [15]; -0.458 (inactive) in experiment [16]; 0.759 (inactive) in experiment [17]; 0.953 (inactive) in [18]; 0.0325 in experiment [19]. Besides, the composite z-score in [14] was -0.581 (inactive); in experiment [20], 0.487.
